The results in this text go back to PubChem BioAssay AID1159506 (National Center for Advancing Translational Sciences (NCATS), 2015).

The full ranking holds about 59,000 sequences; the median of the read-out is about -0.00055, and the lowest 2% start at about -2. The full list was thinned out, with the lowest values kept by preference.

A short description of the experiment: Identification of proteins required for the processing of the EWS-FLI1 nascent transcript.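 Also: robust z of luciferase light less the median z of siRNAs with the same seed.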 As to conditions: TC32 Ewing sarcoma NR0B1-luc vs CMV-luc (EWS-FLI1 target promoter against control promoter), 48 h; screened at 20 nM (by protocol). A digest of the protocol:
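TC32 Ewing sarcoma cells carrying NR0B1-promoter or CMV-promoter luciferase reporters were reverse-transfected with single siRNAs at 20 nM, three per gene genome-wide. Luminescence was read after 48 h and normalized to non-targeting controls.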
In the case of UCAGGUACAAUUCUGAUUC against KRT38, the seed-corrected z-score was found to be -0.223.
As for UUAUUGCAGAUCUGGAUCC against CYP2C9, the seed-corrected z-score was -2.3.
The figure for UUAGUCUUCCCGGAUUGCC against ADAR is 0.696.
With AUCGGGAAGAGAGUGUAUC against PTAFR the figure was 0.45; with UUCCGGUUCCUCAUCUUCU against NUCKS1, -0.00682.
With UUCGGAACCGGAGAUCCCA against RIPK4 the figure was -0.395; with UCUGGAUCGAGGAAGCGAG against GNLY, -2.28.
UCCAGAUUCAAAAUGUCUU against NKX2-3: the seed-corrected z-score turned out to be 0.184.
The figure for UUUCUAACAUAGGAUGCCG against PRKAR1A is -0.515; for UCUACAUCAAUAACAGAGG against C5orf28 it is 0.545.
The figure for ACUAGAAUCAAUAAGGAUG against TMEM243 is -0.708; for AUUCUUACCACAACUAUCC against SRP14 it is -0.807.
The figure for UUUGUUGGUAGCGAUGCAC against MYPN is -2.09.
Sequence UAGAGUGCUAAGGACAGGG against GFI1B had a seed-corrected z-score of 0.226.
The figure for UCAAGCAUCGUGUUGAGCC against TGFBI is -0.445; for UUCGGUACACUCAUACGGC against ZNF300 it is 0.363; for UGUCAUUUUUCUUCGGUUC against PWP2 it is 0.885.
The figure for UGCCGUUUCAUCUUGUACC against NKX2-4 is -2.69; for UAGAUUUUAAACAUCCUUG against FAS it is 0.417; for UUAGCUAGAGUUUUCAACC against MLLT11 it is 0.312.
On to UCACUGUCAAACUCGUGCC against ARHGAP33, for which the seed-corrected z-score was -2.08.
AUCUUUACGAGCUUCAGCC against FAM185BP showed a seed-corrected z-score of 1.55.
The sequence UACAGUACAAACAAGGCUG against CEBPA displayed a seed-corrected z-score of -0.377.
Regarding UUUGUGCCCUGCGUUUAUC against KCND3, the seed-corrected z-score is -0.731.
For AGUGUGACAAGAACGUGCC against MYL6P5, the seed-corrected z-score was -0.946.
The figure for UUAUCUGCUUUAGAUUUGC against PYROXD1 is -0.293; for UUUGGGCUUAGCGGCUUUG against HIST1H1B it is -2.05; for UGACUUUAAGUUUUGGGCC against LINC00999 it is 0.159.
The sequence UUCGAUAUUAGGGUAGCGG against SNRNP200 returned a seed-corrected z-score of -1.21.
UGUGGUCAAAGAGGAGAUG against SH3TC2 yielded a seed-corrected z-score of -2.8.
With AUACCGAUCAUAGCACAUC against OR2A12 the figure was 0.195; with AUUGAUAUAAGGAUCAACA against OR5K1, 0.45.
Sequence UCUUCGUAGAUGACAUUCC against ERO1A gave a seed-corrected z-score of 0.442.
Take UCCCAACCCAGUCAUAACC against BEST3: the seed-corrected z-score amounted to 0.332.
The figure for UAUACACCAAUGUCGGUCC against KDM5A is 0.142; for UGAAAUGCUAAUGCGUGGG against RBM33 it is 0.224.
The figure for AACCUGUCAAUUAUCACUG against EBF1 is 0.337.
The figure for UGAGUGCUUACUGGUUUGC against C9orf47 is -3.58; for UACCGUGACAAAAUAAGUG against LOC728175 it is 0.818; for AAAGCGACAUUGUUUGACC against COPB2 it is -2.18.
Regarding AAAGCGACACCUGUCAGUC against IKBKAP, the seed-corrected z-score was found to be -0.0431.
The sequence AUAGUUCGGAUCACAAUGC against NPSR1 registered a seed-corrected z-score of 0.18.
ACAGGGUUAAAAUUGUCCG against M6PR returned a seed-corrected z-score of -0.318.
UCCGGGUUCAGCAUGUCCA against ESPN yielded a seed-corrected z-score of -0.679.
With GAACGACUCAGAUCCCGGA against HCRT the figure was -12.7; with UAUGGAGCAGGUAAUAGAG against ZNF311, 0.514.
On to AGACAGAUGCGUUUGAUUC against PYDC2, for which the seed-corrected z-score was found to be 0.835.
For AUGGUUCAAACAUAGGAUG against WNK1, the seed-corrected z-score is -2.09.
With UGCAUUUCUAUAUUCAACC against TLE4 the figure was -0.442.
The figure for UAACCUAUCAUAUUGGUAG against DDX17 is 0.216.
The figure for AUCCGCAUCAGUAACAUUG against CASQ1 is -0.835; for UCUGGAAUUUGACUGCUCG against RPL24 it is -0.838; for AAUGUGAUCAAAAAUAGCC against NAT2 it is 0.2.
UUCGUGAUCAUCUUCUCAC against PHYH yielded a seed-corrected z-score of 0.854.
As to AUCGGUCACAAAUUGUGGG against ABCE1, the seed-corrected z-score was -2.31.
Sequence UCUGAUGACUGUUUACAGC against ZNF180 displayed a seed-corrected z-score of 0.161.
Regarding AUCGCUGUUAAGAAGCUCC against CIITA, the seed-corrected z-score was -0.918.
With UUAAUGGUCCUGUAGUAAC against MTMR1 the figure was 0.139.
UUGCGAACAAUAGGGUUAG against PZP registered a seed-corrected z-score of -0.222.
AUUGCAAAAGUAGAUUUAC against RPL26P30 registered a seed-corrected z-score of 0.181.
The sequence UCAGGUGCAAAGCUACUGG against PARK2 showed a seed-corrected z-score of -2.4.
The figure for ACUUGUAACAGAUCAGCUC against TKFC is 0.791; for UCGUCUAAAACCAGGAUGC against ABCC3 it is -0.496.
For the sequence UUCUUUUGACUCUUAGUCC against CLEC4C, the seed-corrected z-score was -2.28.
In turn, UUUCCUUUGGUUGUUAAUG against FDX1 returned a seed-corrected z-score of -0.575.
With UACUGUAUAGGAAACGAUC against ESPL1 the figure was -0.0398; with UUGGACAUGAUGAAAUUCC against EML3, 0.0247.
The figure for UAGUUUAACCUUGUCAUCC against CASC4 is -0.368.
UCAUGUAAAACUCUCGGCC against PARS2 yielded a seed-corrected z-score of -0.0062.
With UUGAGUAAGAACUUUAUCC against SMAD1 the figure was -2.45; with UUGGUCAUAGAGGUCGUCC against LSR, -1.71; with UCAGGUAGCAGAGUACUGC against IL22RA1, -0.631.
The figure for AUGACUUUUAGUGUAAUCC against LOC439994 is -2.2; for UUUCAUAGAUUAGCACUCC against PRKACB it is -0.257.
As to UUUUCCUUAAUUAACGGCA against DTYMK, the seed-corrected z-score was -0.22.
As to UCUCCUUACAUAACACUUC against EPHX2, the seed-corrected z-score stood at 0.0978.
With UAGGUGUUGAUGAUCUCCC against XAB2 the figure was -2.44; with AAUGUUGUUCUGUUUGUCC against FAM122C, -1.09.
With UAUGGAACUGUAUAUAGGA against EVA1C the figure was 0.1.
With UCUACAAGUAAUGAAGGCC against ZFP62 the figure was 0.853; with UGUCGUAUCUCUCUUCAUC against TNNI3, -0.115; with UUGGUUGUCAGAGUAGGUG against HSPA1L, -2.39.
Turning to AAGAUGUCUGUGGUCAUGG against PLCB2, the seed-corrected z-score was 1.04.
With UGAUGAGAUAGAGCCGUGC against TRIM56 the figure was -0.836.
With UGAGUUUCCGUACCACACC against PRDM12 the figure was -2.92; with AAACUAAUGAAAUAGUGCC against GPR39, -0.0661.
In turn, AUUCAUUCUUAUUAAGUGC against GPX5 displayed a seed-corrected z-score of -0.0754.
Sequence GAAGGUGCAGAUCUGUUUG against SCX came in with a seed-corrected z-score of -2.92.
The figure for UUCUUCAUCAGCUUAACCG against C1QTNF4 is -0.00119; for AUAGAUUAACCAUGUUUCC against KCNN3 it is -0.34; for UUUUGCACCUGGGUCCUAC against LRWD1 it is 0.154.
With UAGCGGGUCUCAUCAAAGC against HGFAC the figure was 1.53; with AUCCGGAACCUGUAGAUCG against CCDC130, -0.0498; with UUGUGGUAGAUCUGGACGC against VASP, -2.15.
The figure for UAAUGGGCACGAAUGACGG against ST8SIA3 is 0.274.
UAGGGUACAUCGUAGGGAG against MYO15A came in with a seed-corrected z-score of -0.369.
On to UUAGAGCUACUGAACUGCC against DHX58, for which the seed-corrected z-score was determined as 0.739.
The sequence AAUCUCAUGAGUUGCAACC against MMP26 gave a seed-corrected z-score of -0.158.
Sequence UCUGUGAGCAGUUUCCACU against SOX21 registered a seed-corrected z-score of -2.74.
With AGAUGAAAAAGUAAGGCCG against TRIM58 the figure was -0.628; with UCACUUAGCAUGGGUAUUG against TMOD4, -0.648; with UAGGAUACAUUGCUGAUGC against CASC1, -0.353.
UCCAGUAGUAGUCUUCCAG against MAF gave a seed-corrected z-score of -2.92.
The figure for UCCCGUACCAAGGGUAGCU against FAM78B is 0.456; for UCCGUCGUCAGAAAGAUGC against DGCR2 it is 0.0908; for UUUUGAGUGGGUAUCAACC against VIM it is 0.533.
In turn, UUGAUAUCCAGCACAUUGC against CORO2B displayed a seed-corrected z-score of 1.69.
AUUGUUCCCAUAGAGUUCC against BCL2L1 returned a seed-corrected z-score of 3.29.
On to UAUCUAACUUCUGUCCCGC against HCCS, for which the seed-corrected z-score was 0.00186.
Turning to UCUGCGUUCUGAUUGGUGG against ANKRD55, the seed-corrected z-score was -4.59.
In turn, AUGCAAGUAACUGAGAUCG against CLEC14A displayed a seed-corrected z-score of -1.2.
As for UUCUUUUUCAAACAGCUCU against ISY1, the seed-corrected z-score is -1.17.
With UUGUCAAACAGGACUGAGU against AZIN2 the figure was -0.00443; with UAUUAGUCCCGGACGAAUG against SCAF8, -0.115.
UCUGUUCCAAGGCACUAUC against NFE4 gave a seed-corrected z-score of 0.0636.
The sequence UCAUUGGAUUCCAAAAUCC against ADAM18 returned a seed-corrected z-score of 0.186.
In turn, AAUACUUGAAGGAAUAGGC against SUPT6H returned a seed-corrected z-score of -5.83.
UCUAGUAUUACUGCUACUG against DDHD2 came in with a seed-corrected z-score of 0.72.
Turning to UAUUCUUAUCUGUAAUCCC against LOC646736, the seed-corrected z-score was -0.205.
The figure for UAGCUUCGAAUAAACAUCC against FAM3D is -4.22.
As for UUAGAGAAUAUGCCCAUGA against FGD3, the seed-corrected z-score is -1.11.
The figure for UUAAUUACUCUCUUCAAUG against UGT2B7 is -0.533; for UAUAGGUAAGGAUUUCUGC against KRTAP9-2 it is -0.397.
With UUCCUUCUCGUCGUCGUAG against SERPINH1 the figure was -0.218.
With UUUUCAGUCUCACUAGUUU against MIPEPP3 the figure was 0.623; with AAACUUGGUUGAGUGAUCC against KRBA2, 0.654; with AGAGUGUAAUGAGUCUUUG against SCAPER, 0.141.
Consider UGAGCUACCAUAUGCUUCA against RBMY1F, for which the seed-corrected z-score came out at -0.266.
Consider AUCAUAGCAACAGUGCUGC against IGFL1, for which the seed-corrected z-score was -2.6.
With UAUUCACCCAGAACUGUUG against CYP24A1 the figure was 0.031; with UAUCUUUCCUGGUAUGUCA against LPCAT3, -0.533.
Turning to UUGAAGUUUUCAAUUGUGC against CYSLTR2, the seed-corrected z-score is -0.797.
Turning to AACCUGUAUGCAUCAACUG against BMS1P11, the seed-corrected z-score came to 2.32.
